Screening data as filed in PubChem BioAssay.
HCMV inh – qHTS Assay for inhibitors of the human cytomegalovirus (HCMV). activity change, negative = inhibition, % at 57.5 µM. HFF cells, HCMV-luciferase reporter, 72 h; stronger effect = lower value. actives 4.5% (n = 410,000); in the data active means activity change below about -60%; inconclusive means no clear call, values can overlap the other calls; inactive means above about -39%; further: on the % scale 0 is the no-effect control and ±100 the full control effect
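After 16 h attachment at 37C, HFF cells received test compound and HCMV-luciferase (1 PFU/cell); reporter luminescence read 72 h later, data normalized against buffer-only and known inhibitor Salinomycin.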
Sm TGR block – qHTS Assay for the Inhibitors of Schistosoma Mansoni Peroxiredoxins. Schistosoma mansoni thioredoxin glutathione reductase (TGR), Q962Y6. purified TGR, DTNB reduction, TNB absorbance 405 nm. actives 3% (n = 360,000). Potency, µM (series often up to 114 µM), without a hit: at the highest dose activity change, negative = inhibition, usual class: inhibitors; further: potency means the concentration at half of the fitted maximal effect; on the % scale 0 is the no-effect control and ±100 the full control effect; nearly all actives have a fitted effect of over 60% in size
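Kinetic colorimetric format: TGR-catalysed, NADPH-driven DTNB reduction monitored via TNB absorbance. Enzyme dispensed at 20 nM; compound exposure 15 min at room temperature before reaction start.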
SARS PLP yeast – qHTS of Yeast-based Assay for SARS-CoV PLP. S. cerevisiae expressing SARS-CoV PLpro, growth rescue. Potency, µM (highest dose often 32.9 µM), without a hit: at the highest dose activity, positive = growth rescue, hits mostly activators. actives 0.19% (n = 330,000). AID 485353, 2010; calls by dose curve; further: potency means the concentration at half of the fitted maximal effect; 0% is about no effect; nearly all actives have a fitted effect of over 55% in size
Pf growth 96h – Primary qHTS for delayed death inhibitors of the malarial parasite plastid, 96 hour incubation | Potency, µM (doses to about 28.7 µM), for the others: at the top dose activity change, negative = inhibition, hits mostly inhibitors | AID 504834, 2011 | P. falciparum luciferase reporter growth, 96 h | actives 6.9% (n = 320,000); further: potency means the concentration at half of the fitted maximal effect; on the % scale 0 is the no-effect control and ±100 the full control effect
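Luminescence readout: decreased luciferase signal marks inhibited growth of reporter-expressing P. falciparum in infected red cells (2% hematocrit, 0.05% parasitemia final), exposed to compound two generations (96 h, 37 C, 5% CO2).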
Pf growth 48h – Primary qHTS for delayed death inhibitors of the malarial parasite plastid, 48 hour incubation; AID 504832, 2011; P. falciparum luciferase growth in erythrocytes, 48 h; Potency, µM (highest dose often 28.7 µM), without a hit: at the top dose activity change, negative = inhibition, usual class: inhibitors; actives 5.9% (n = 310,000); further: potency means the concentration at half of the fitted maximal effect; on the % scale 0 is the no-effect control and ±100 the full control effect
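First compound was added to culture medium, then infected red cells at 0.1% parasitemia and 2% hematocrit (final). After incubation at 37 C under 5% CO2, luciferase detection reagent was dispensed and light output recorded.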
HCV inh – qHTS Assay for Inhibitors of Hepatitis C Virus (HCV); Potency, µM (highest dose often 41.8 µM), inactives show at the highest dose activity change, negative = inhibition, usual class: inhibitors; AID 651820, 2012; actives 3.4% (n = 340,000); Huh7.5.1 HCVcc-Cre infection, luciferase reporter, 44 h; further: potency means the concentration at half of the fitted maximal effect; on the % scale 0 is the no-effect control and ±100 the full control effect
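Cells seeded at 1,000/well and cultured 4 h, then compounds added followed by HCVcc-Cre virus (~0.5 moi). After 44 h further culture, luciferase substrate was added, plates held 15 min at room temperature, and luminescence read for 15 sec.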
The depositor's hits bear a star; ? = inconclusive; . = no result shown; + = active, no number; ! = repeats disagree. Compounds with a hit are over-represented: about 15% of the library has one in this group of screens. Unless noted, the call rests on the fitted dose curve; in most records, active means well fitted curve in the direction sought with a large enough effect; inconclusive means small, poorly fitted or top-dose-only effect, or another doubt; inactive means no such curve, though single readings can be large; an effect the other way counts as inactive or inconclusive.

SMILES	HCMV inh	Sm TGR block	SARS PLP yeast	Pf growth 96h	Pf growth 48h	HCV inh
COc1ccc2[nH]c3c(c2c1)CCN1C(=O)N([C@@H](C)C(=O)NCCc2ccc(OC)c(OC)c2)C(=O)[C@]31C	12	-6%	4%	10µM*	?	?
CC1(C)CC(=O)C2=C(C1)Nc1cc3c(cc1C2c1ccc2c(c1)OCO2)OCO3 (configuration not stated)	-25	-19%	5%	36%	.	-1%
Cc1csc(CN(C)C(=O)CC2C(=O)NCCN2Cc2ccc(Cl)c(F)c2)n1 (configuration not stated)	+	45µM*	-3%	9.3µM*	-10%	18%
Cc1ccc(C2=NOC(=O)/C2=C\c2ccccc2)cc1	8	.	.	.	.	2%
Cc1ccc(/C=C/C(=O)N2CCN(S(=O)(=O)c3c(C)c(C)cc(C)c3C)CC2)o1	-23	10µM*	-59%	?	7.4µM*	6%
CC1Sc2ccc(S(=O)(=O)N3CCC(C(=O)NCCc4ccccc4)CC3)cc2NC1=O (configuration not stated)	53	5%	-2%	?	12µM*	?
O=C(COc1ccc(Cl)cc1)NCCc1csc(-c2ccc(F)cc2)n1	2	7%	.	.	.	.
CCCCn1nnnc1C(c1ccccc1OC(F)(F)F)N1CCN(C/C=C/c2ccccc2)CC1 (configuration not stated)	-18	.	.	.	.	.
C=CCOc1ccc(Br)cc1CNC(C)(C)CO	9	.	1%	10%	-8%	16%
COCc1ccc(CN2CCCC(CO)(Cc3ccccc3C)C2)o1 (configuration not stated)	9	23%	-1%	?	-1%	3%
COc1ccc(CN(C(=O)Cn2nnc3ccccc32)C(C(=O)NC(C)(C)C)c2ccco2)cc1 (configuration not stated)	22	-3%	-1%	4.7µM*	-11%	16%
Cc1cccc(NC(=O)CSc2nc(C)cc(C)c2C(=O)Nc2ccc(Cl)cc2)c1	-6	2%	.	.	.	.
Cc1ccc(C(=O)NCC(=O)N(C)Cc2ccccc2C)s1	26	.	.	.	.	.
CCOc1ccccc1N1CCN(C(=O)c2cc(-c3cccnc3)nc3c(Cl)cccc23)CC1	.	-11%	13%	4%	3.3µM*	-4%
COC(=O)Cc1ccc(NC(=S)NCCSc2ccc(Cl)cc2)cc1	-11	-21%	-2%	-15%	-12%	-11%
Cc1ccc(C(CNC(=O)C(=O)Nc2ccc3c(c2)OCCO3)N2CCN(C)CC2)cc1 (configuration not stated)	-22	-5%	.	-1%	7.4µM*	16%
CCC(=O)N(CCC(c1ccccc1)c1ccco1)Cc1cccs1 (configuration not stated)	?	14µM*	-1%	?	?	?
O=S(=O)(c1ccccc1)c1nc(-c2ccccc2)oc1N1CCCCC1	8	22µM*	4%	12%	.	?
OCCC1CN(Cc2ccccc2O)CCN1CCc1ccccc1 (configuration not stated)	10	-23%	-1%	32%	9.3µM*	-1%
O=C(CSc1nnc(-c2ccco2)n1-c1ccccc1)NCC1CCCO1 (configuration not stated)	-69*	-5%	2%	4%	20%	2%
O=C(NC1CC1)c1ccc(Cn2c(SCc3ccccc3F)nc3cccnc32)cc1	50	4%	.	.	.	.
COc1ccc(N2C(=O)CC3(CCCC3)CC2=O)cc1	-19	-9%	25%	6.6µM*	21%	40%
